Assay outcomes (PubChem BioAssay)
TGFb SMAD3 inh – qHTS for Inhibitors of TGF-b; Potency, µM (highest dose often 46.1 µM), inactives show at the top dose activity, negative = inhibition, hits mostly inhibitors; HepG2 CAGA-GFP TGF-b/SMAD3 reporter, GFP fluorescence, 18 h; TGF-beta stimulated, 500 pg/mL final; 410,000 tested, 1.2% active; AID 588855, 2011; also: potency is read from the fitted curve at half-maximal effect; % is scaled to controls: 0 for no effect and ±100 for the full control effect; nearly all actives have a fitted effect of over 65% in size
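Smad-responsive CAGA-GFP expression was quantified in HEPG2 cells exposed to compounds and 500 pg/mL final TGF-beta for 18 h at 37 degrees C; unstimulated wells defined full inhibition.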
IL-1B inflam inh – qHTS for Inhibitors of Inflammasome Signaling: IL-1-beta AlphaLISA Primary Screen; activity change, % at 57.5 µM; 360,000 tested, 4.7% active; THP-1 LPS/ATP IL-1B secretion, AlphaLISA, 16 h; active compounds read low; in the data active = activity change below about -50%; inconclusive = mostly about -30% to -49%; also: % is scaled to controls: 0 for no effect and ±100 for the full control effect
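Secreted IL-1B measured by AlphaLISA bead assay after 16 h compound exposure of THP-1 cells; compounds (final up to 57.5 uM) added 1 h before LPS (250 ng/mL) and ATP (1.25 mM) stimulation; lower signal means less secretion.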
HepG2 viability – qHTS for Inhibitors of TGF-b: Cytotox Counterscreen; HepG2 CAGA-GFP viability, ATP luminescence, 18 h; Potency, µM (highest dose often 46.1 µM), without a hit: top-dose activity change, negative = cytotoxicity, usual class: cytotoxic; 410,000 tested, 0.76% active; also: potency is read from the fitted curve at half-maximal effect
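CellTiter-Glo luminescence gave cytotoxicity after 18 hours at 37 degrees C. The cells were HepG2 CAGA-GFP in 1% FBS DMEM, stimulated with 500 pg/mL TGF-beta after compound addition. %Activity was normalised to no-cell wells (complete cell-killing) and DMSO (no toxicity), and curves were fitted and classified.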
S-ASM inh – Inhibitors of Secretory Acid Sphingomyelinase (S-ASM): qHTS | Sphingomyelin phosphodiesterase (Homo sapiens), P17405 | placental ASM, HMU-PC fluorogenic substrate, 60 min | Potency, µM (top dose mostly 57.5 µM), without a hit: at the highest dose activity change, negative = inhibition, most hits filed as inhibitors | 340,000 tested, 0.006% active | AID 504937, 2011; also: potency is read from the fitted curve at half-maximal effect
Target sequence (P17405 47-631 limits assumed): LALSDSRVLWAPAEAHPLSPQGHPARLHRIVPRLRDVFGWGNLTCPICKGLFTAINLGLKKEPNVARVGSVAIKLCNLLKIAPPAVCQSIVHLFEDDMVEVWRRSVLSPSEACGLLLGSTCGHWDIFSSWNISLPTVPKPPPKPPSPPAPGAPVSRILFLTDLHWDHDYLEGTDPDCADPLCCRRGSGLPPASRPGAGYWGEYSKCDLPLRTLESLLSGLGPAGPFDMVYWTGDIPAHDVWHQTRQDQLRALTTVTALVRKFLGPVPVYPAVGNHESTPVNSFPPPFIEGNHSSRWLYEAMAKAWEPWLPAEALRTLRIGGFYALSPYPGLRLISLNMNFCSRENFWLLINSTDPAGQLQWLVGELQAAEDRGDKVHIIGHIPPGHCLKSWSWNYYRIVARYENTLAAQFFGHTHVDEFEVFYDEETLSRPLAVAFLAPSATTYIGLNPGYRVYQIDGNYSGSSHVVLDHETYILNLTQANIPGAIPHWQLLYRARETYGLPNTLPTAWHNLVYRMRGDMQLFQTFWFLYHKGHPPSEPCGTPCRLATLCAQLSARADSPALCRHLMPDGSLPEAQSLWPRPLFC
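qHTS format. ASM enzyme prepared from human placenta hydrolyses the fluorogenic substrate HMU-PC0 (9 uM final) over 60 min at 37 °C after a 10 min compound preincubation.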
DT40 TDP1 CPT – qHTS for Inhibitors of human tyrosyl-DNA phosphodiesterase 1 (TDP1): qHTS in cells in presence of CPT; chicken DT40 Tdp1-/-;hTDP1 cells + 20 nM CPT, ATP luminescence, 48 h; Potency, µM (series often up to 46.2 µM), inactives show at the top dose activity change, negative = growth inhibition, usual class: inhibitors; 420,000 tested, 12% active; also: potency is read from the fitted curve at half-maximal effect; % is scaled to controls: 0 for no effect and ±100 for the full control effect; nearly all actives have a fitted effect of over 55% in size
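Chicken DT40 Tdp1-/- cells stably complemented with human TDP1 were seeded at 400 cells/well in medium containing 20 nM camptothecin, exposed to pin-transferred compounds, and grown at 37 °C for at least 48 hr. Viability was read as ATP luminescence.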
TDP1 cell noCPT – qHTS for Inhibitors of human tyrosyl-DNA phosphodiesterase 1 (TDP1): qHTS in cells in absence of CPT | DT40 Tdp1-/- hTDP1 cells, no CPT, ATP luminescence, 48 h | Potency, µM (top dose mostly 46.2 µM), without a hit: at the highest dose activity change, negative = growth inhibition, actives largely listed as inhibitors | 420,000 tested, 15% active; also: potency is read from the fitted curve at half-maximal effect; % is scaled to controls: 0 for no effect and ±100 for the full control effect; nearly all actives have a fitted effect of over 55% in size
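Stably hTDP1-transfected Tdp1-null chicken DT40 cells were treated with library compounds minus camptothecin and grown for at least 48 hr at 37 °C, after which cellular ATP was quantified by luminescence.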
Numbers without * were called inactive; i = inactive; ? = inconclusive; / = no result shown; [ ] = remark or other dose. Shown are actives, neighbours in structure and some others; about 19% of the full set was active somewhere. Unless noted, calls follow the shape of the dose curve; as a rule, active = well fitted curve in the direction sought with a large enough effect; inconclusive = small, poorly fitted or top-dose-only effect, or another doubt; inactive = no such curve, though single readings can be large; an effect the other way counts as inactive or inconclusive.

SMILES	TGFb SMAD3 inh	IL-1B inflam inh	HepG2 viability	S-ASM inh	DT40 TDP1 CPT	TDP1 cell noCPT
COC(=O)c1ccccc1NC(=O)Cc1nc(-c2ccc(OC)cc2)no1	?	/	18µM*	/	-2%	-20%
CN(Cc1cn(Cc2ccccc2)nn1)C1CN(Cc2cn(Cc3ccccc3)nn2)S(=O)(=O)C1 (stereo not given)	/	3	/	/	1%	?
COc1ccc(C(=O)N(c2ccc(OC)cc2)S(=O)(=O)c2ccc3c(c2)n(C)c(=O)n3C)cc1	1%	/	-17%	/	?	?
O=C(Cc1ccccc1)NCC(=O)OCC(=O)c1ccc(Cl)cc1	1%	?	3%	-2%	9%	0%
Cc1ccc(-n2ncc(C(=O)NCC3CCN(C4CCCC4)C3)c2C2CCN(C(=O)OC(C)(C)C)CC2)cc1C (stereo not given)	-17%	?	-27%	-1%	?	-22%
CCOC(=O)C1=CCC(C(C)(C)C)N(S(=O)(=O)c2ccc(C)cc2)C1 (stereo not given)	-22%	59	-5%	/	?	?
Cc1ccc(NC(=O)CCn2nc(C)c(S(=O)(=O)N3CCCCC3)c2C)cc1Cl	?	/	-18%	/	?	16µM*
CCOC(=O)COc1cccc2c(=O)n(CC(=O)NCc3ccc(F)cc3)ccc12	?	45	-7%	3%	0.58µM*	0.52µM*
CC(NCc1ccc(OCc2ccc(Cl)cc2)cc1)C(O)c1ccccc1 (stereo not given)	14µM*	-103*	16µM*	-10%	15µM*	?
COC(=O)[C@@H]1C[C@]2(OC(=O)c3ccccc3)C=CC(=O)C[C@@H]2N1C(=O)OCc1ccccc1	?	-107*	-68%	0%	6.5µM*	7.3µM*
CN(C)CCCN(C(=O)c1ccc2c(c1)CCCC2)c1nc2ccc(Cl)cc2s1	?	-123*	-98%	-15%	15µM*	15µM*
Cc1c(NC(=O)c2cc(-c3cccs3)nc3ccccc23)c(=O)n(-c2ccccc2)n1C	-1%	-89*	8%	3%	?	21µM*
Nc1ccc(Oc2ccccc2-c2ccccc2)cc1	0%	-57*	18%	-1%	5%	-27%
CN1CCN(C(=O)CSc2cc(=O)n(C)c3ccccc23)CC1	3%	-26	0%	6%	1%	26%
C#CCN1C(=O)S/C(=C/c2cc(C)n(CC)c2C)C1=O	-5%	-6	-30%	13%	?	21µM*
O=C(Cn1cnc2sc(-c3ccccc3)cc2c1=O)NCc1ccccc1	8%	41	-40%	0%	3.7µM*	5.2µM*
CN(C)c1cccc2c(C=C(C#N)C#N)ccc(N(C)C)c12	1%	-95*	3%	-20%	?	?
CN1CCCC1(C)C(=O)NCc1ccc(F)cc1Cl (stereo not given)	11%	5	-2%	/	2%	-17%
CCOC(=O)[C@@H]1[C@H]2COc3ccccc3[C@@H]2N2C(=O)N(c3ccc(F)cc3)C(=O)[C@]12C	1%	6	0%	-2%	-2%	-10%
COc1cccc(NC(=O)CN(C)C(=O)c2ccc(Cl)c(S(=O)(=O)N3CCCCCC3)c2)c1	2%	-19	-8%	0%	?	15µM*
CCCN1C(=O)/C(=C/c2ccc(N3CCOCC3)cc2)NC1=S	1%	22	-21%	-21%	?	15µM*
Cc1csc2nc(COc3ccccc3NC(=O)c3ccccc3Cl)cc(=O)n12	3%	/	-1%	/	4.6µM*	3.7µM*
CCC1C(=O)NCCN1C(=O)c1ccc2nc(Cc3cccc(Cl)c3)oc2c1 (stereo not given)	0%	i	-32%	1%	-8%	?
COc1cccc(N2[C@@H](CC(=O)O)c3cc(C(F)(F)F)ccc3S2(=O)=O)c1	?	-3	5%	8%	4%	-10%
Oc1ccccc1C1Nc2cccc3cccc(c23)N1	0%	10	-1%	-7%	?	?
SMILES	TGFb SMAD3 inh	IL-1B inflam inh	HepG2 viability	S-ASM inh	DT40 TDP1 CPT	TDP1 cell noCPT
CCOC(=O)c1ccc(NC(=S)NCCc2ccccc2F)cc1	?	72	-23%	-3%	?	23µM*
CSc1ccc(CN2CCC(C)(Oc3ccc4ccccc4c3)C2)cc1 (stereo not given)	-7%	16	-36%	/	?	?
CCCSc1ncc(Cl)c(C(=O)N(Cc2cccc(Cl)c2)C2CCS(=O)(=O)C2)n1 (stereo not given)	/	/	-3%	/	23µM*	16µM*
COc1cc(OC)cc(C(=O)NNC(=O)c2ccc3ccccc3n2)c1	?	50	-51%	-3%	5.2µM*	5.2µM*
O=C(C1=C[C@@H](c2ccc(C(F)(F)F)cc2)C[C@@H](OCc2ccc(CO)cc2)O1)N1CCN(Cc2ccc3c(c2)OCO3)CC1	?	-70*	-11%	-6%	21µM*	21µM*
COc1cccc(C(=O)Oc2ccc3ccc(=O)oc3c2)c1	-15%	-1	6%	i	3%	-8%
Cc1ccc(S(=O)(=O)N(C)CC(=O)NCCCn2ccnc2)cc1	3%	3	-5%	4%	0%	-2%
O=C(NCc1ccc(N2CCCC2=O)cc1)c1cccc(Cl)c1	19%	42	6%	-2%	1%	-1%
Cc1cccc(CNC(=O)c2cnn(-c3ncc(C)c(-c4ccc(F)cc4)n3)c2C)n1	/	/	/	/	-2%[9.04 µM]	-25%
COc1cccc(C2=NN(C(=O)c3ccc(C)o3)C(O)(C(F)(F)F)C2)c1 (stereo not given)	-14%	?	-7%	-4%	?	10µM*
O=C(COc1ccc(F)cc1Br)N1CCN(S(=O)(=O)/C=C/c2ccccc2)CC1	-8%	-50*	30%	-1%	?	?
C=CCn1cnc2c(c1=O)c1nc3ccccc3nc1n2/N=C/c1cc(OC)c(OC)c(OC)c1	21%	-5	6%	-5%	4.1µM*	3.3µM*
CC(C)c1ccc(NS(=O)(=O)c2ccc(Cl)nc2)cc1	-21%	-4	-30%	-1%	-20%	-29%
O=C1CC(NC2CCN(C(=O)c3cccc(F)c3)CC2)C(=O)N1 (stereo not given)	-19%	6	-16%	-1%	-6%	-1%
NCCCC(N)CC(=O)NCC1NC(=O)C(CO)NC(=O)C(N)CNC(=O)C(C2CCN=C(N)N2)NC(=O)/C(=C\NC(N)=O)NC1=O (stereo not given)	/	/	/	/	-27%	0%
COc1cc(NC(=O)c2ccc(F)cc2)c(OC)cc1Cl	-14%	7	-24%	-2%	-24%	-8%
